Several values for one entry are separate records, joined by “and”; a condition that tells them apart may be missing. Equal entries are not always repeated. Results filed as inconclusive are left out. Activity calls are given as the source filed them. Unless noted, no stated cut-off is given here; in the data, active means inhibition above about 80%; inactive means the rest.

The nature of assay [1]: GFP-Q80 aggregate reduction, neuronal-like cells, cell-based, NGF-treated PC12, GFPQ80 (AID 1614).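 Further: lower means fewer inclusions and 0 means no inclusions at all.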 The following applies: PC12 NGF-treated GFP-polyQ80 inclusion reduction.
Assay [2] is described as follows: viability loss in pontine glioma line – cell-based, SU-DIPG-XVII, MIPE5.0, CellTiter-Glo, qHTS, dose response (AID 1347060; cut-off not given, nearly all actives have AC50 up to about 26 µM;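 on AC50: cells exposed to compound for 48 hours before viability readout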). Particulars: CellTiter-Glo ATP luminescence.
Assay [3] can be described thus: viability loss in pontine glioma line – cell-based, SU-DIPG-XIII, MIPE4.0, CellTiter-Glo, qHTS, dose response (AID 1347061; cut-off not given, nearly all actives have AC50 up to about 37 µM;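 further: cells exposed to compound for 48 hours before readout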). The following applies: CellTiter-Glo ATP luminescence. (In general: Cellular ATP, detected with luciferase, serves as a proxy for viable cell number.)
A short description of assay [4]: viability loss in pontine glioma line – cell-based, JHH-DIPG-1, MIPE4.0, CellTiter-Glo, qHTS, dose response (AID 1347062; cut-off not given, nearly all actives have AC50 up to about 27 µM;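 on AC50: cells exposed to compound for two days before readout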). Particulars: JHH-DIPG-1 viability, CellTiter-Glo ATP luminescence.
The nature of assay [5]: viability loss in pontine glioma line – cell-based, SU-DIPG-XXV, MIPE5.0, CellTiter-Glo, qHTS, dose response (AID 1347065; cut-off not given, nearly all actives have AC50 up to about 26 µM;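 further: cells exposed to compound for 48 hours before ATP readout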). Particulars: CellTiter-Glo ATP luminescence.
The nature of assay [6]: growth inhibition of DIPG cells – cell-based, MIPE4.0 library, CellTiter-Glo luminescence, qHTS (AID 1347066; cut-off not given, nearly all actives have AC50 up to about 30 µM;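 further: cells exposed to compound for 48 hours before readout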). The following applies: SU-DIPG-VI viability, CellTiter-Glo ATP luminescence.
Assay [7] can be described thus: JHH-DIPG-1 glioma cell viability, MIPE5.0 library, CellTiter-Glo luminescence, qHTS (AID 1347067; cut-off not given, nearly all actives have AC50 up to about 26 µM;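 further: cells exposed to compound for 48 hours before readout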). Particulars: JHH-DIPG-1 glioma viability, CellTiter-Glo ATP luminescence.
Assay [8] can be described thus: growth inhibition of DIPG cells – cell-based, MIPE5.0 library, qHTS (AID 1347068; cut-off not given, nearly all actives have IC50 up to about 30 µM). The following applies: SU-DIPG-XXV viability. Background: qHTS replaces the single test concentration by a dilution series.
Assay [9] can be described thus: compounds altering circadian rhythm period length – cell-based, LOPAC library, luminescence reporter (AID 2774; call rule not given here;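 further: values are relative to mean of DMSO wells on each plate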). Particulars: circadian reporter cells, at 7 µM, actives lie on both sides.
In assay [10] the test system is Hepatitis C virus NS3 helicase. In words: blockers of NS3h binding to ssDNA – biochemical, fluorescence polarization, LOPAC1280 library, primary screen (AID 687035; in the data active means inhibition above about 37%). Particulars: Purified HCV NS3 helicase, Cy5-dT15 ssDNA binding fluorescence polarization; stronger effect = higher value; concentration not given here.
Assay [11] is described as follows: compounds altering Cy5-DNA-NS3h complex signal – biochemical, LOPAC1280, artefact control for HCV NS3 helicase inhibitor project (AID 687037; call rule not given here). The following applies: Cy5-DNA-NS3h complex fluorescence interference counterscreen. In general terms: The purpose of a counterscreen is to sort out artefacts and off-target activity.
Assay [12] in a line: blockers of cellular phospholipid synthesis – cell-based, LOPAC library, screen 4, primary screen (AID 1347384; call rule not given here). The following applies: animal cells, phospholipid biosynthesis inhibition screen; at 10 µM.
A short description of assay [13]: growth inhibition, single agent or in combination, cell-based, chromothripsis tumors, cisplatin or BGB combos (AID 1671449).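 Further: cells exposed for 96 hours; 0% = vehicle DMSO and 100% = killing by high DMSO.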 The following applies: LFS_MB_P medulloblastoma cells.
Assay [14] can be described thus: growth inhibition, single agent and combos, cell-based, chromothripsis tumors, cisplatin or BGB combos (AID 1671450).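 Further: cells exposed to compound for four days; 0% = vehicle DMSO and 100% = cell killing by high DMSO.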 The following applies: HDN33 neuroblastoma cells, stronger effect = higher value.
Assay [15] is described as follows: growth inhibition, single agents and combos, LFS_MB_1R, cell-based, cisplatin or BGB combos, synergistic combos for chromothripsis tumors (AID 1671452).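 Further: cells exposed for 96 hours before readout.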 Particulars: LFS_MB_1R medulloblastoma cells, stronger effect = higher value.
Assay [16] can be described thus: growth inhibition, single agents and combos, HTB85, cell-based, BGB or cisplatin IC20 combos, synergistic combos for chromothripsis tumors (AID 1671453).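 Further: cells exposed for 96 hours before readout; 0% = vehicle DMSO and 100% = high DMSO killing control.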 The following applies: HTB85 osteosarcoma cells, drug combinations, stronger effect = higher value.
A short description of assay [17]: growth inhibition, MDA-MB-436, cell-based, BGB or cisplatin combos, synergistic combos for chromothripsis tumors (AID 1671458; call rule not given here;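 further: cells exposed for 96 hours; 0% = vehicle DMSO and 100% = killing by high DMSO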). Particulars: MDA-MB-436 breast carcinoma growth inhibition, drug combinations, stronger effect = higher value.
Assay [18] is described as follows: BT084 cell growth, single and combined drugs, ICGC_MB145, cisplatin and BGB IC40 combos (AID 1671461).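 Further: cells exposed to drugs for 96 hours; 0% = vehicle DMSO and 100% = high DMSO full killing control.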 The following applies: BT084 medulloblastoma cells, drug combinations, stronger effect = higher value.
A short description of assay [19]: RCMB18 cell growth, single agent and combined, cisplatin and BGB IC40 combos (AID 1671462).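 Further: cells exposed to compound for four days.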 Particulars: RCMB18 medulloblastoma cells, stronger effect = higher value.
The nature of assay [20]: CRL1545 cell growth, single agent and combined, cisplatin and BGB IC20 combos (AID 1671464).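 Further: cells exposed to compound for 96 hours before readout; 0% = vehicle DMSO and 100% = high DMSO killing control.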 The following applies: CRL1545 osteosarcoma cells, stronger effect = higher value.
The mark [21] stands for this setting: measured here: combination with BGB IC40, at 0.05 µM.
Where [22] appears, read: measured here: with BGB IC20 combination, at 0.5 µM.
Where [23] appears, read: measured here: with cisplatin IC20 combination, at 0.5 µM.
Setting [24] is: measured here: combination with cisplatin, at 0.5 µM.

Take `O=C(O)c1cccnc1`: in assay [1], the inclusion score was determined as 2. The result in [2], in assay [3], in assay [4], in [5], in assay [6] and in assay [7] was inactive. In assay [8], the molecule was classed as inactive.
For `COc1ccc(Cl)cc1C(=O)NCCc1ccc(S(=O)(=O)NC(=O)NC2CCCCC2)cc1`, the inclusion score in [1] was 2. In addition, in assay [9], the period change was 0.16 h (inactive). Also, the inhibition – broadly, the change of the read-out against control, counted positive when it falls – in [10] was 1% (inactive). For the same molecule, the fluorescence ratio (interference) in assay [11] was 1 (inactive). Also, in assay [12], the outcome was inactive.
Consider `NNCCc1ccccc1`, for which the inclusion score in assay [1] was 2. Further, the period change in [9] is 0.145 h (inactive). Also, in assay [10], the inhibition is -1% (inactive). In addition, the fluorescence ratio (interference) in assay [11] was 0.9 (inactive). The molecule was classed as inactive in assay [2], in [4], in [5], in assay [6], in assay [7] and in [8]. Moreover, in [12], the call was inactive. For the same molecule, the AC50 – broadly, the concentration at which the activity in the assay is half-maximal – in assay [3] was 9.35 µM (active).
In turn, `O=C(C1CCCCC1)N1CC(=O)N2CCc3ccccc3C2C1` (stereo not drawn) displayed an inclusion score in assay [1] of 2. In addition, the period change in [9] was 0.13 h (inactive). Besides, in [10], the inhibition was -3% (inactive). Also, the fluorescence ratio (interference) in assay [11] is 1 (inactive). In addition, the concentration at half-maximal activity (AC50) in assay [2] is 26.3 µM (active). In addition, the call in assay [3], in assay [4], in [5], in assay [6], in [7] and in [8] was inactive. In assay [12], the result was inactive.
For `CC12CC3CC(C)(C1)CC(N)(C3)C2`, the inclusion score in assay [1] is 2. For the same molecule, in [9], the period change was 0.205 h (inactive). Further, in assay [10], the inhibition is -2% (inactive). The fluorescence ratio (interference) in [11] is 1 (inactive). For the same molecule, in [4], the AC50 was 3.32 µM (active). Also, the outcome in assay [5], in assay [6], in [7], in assay [8] and in [12] was inactive.
As to `S=c1nc[nH]c2nc[nH]c12`, the AC50 is 1.18 µM (active) in [2], 0.935 µM (active) in assay [4] and 5.25 µM (active) in assay [5]. Moreover, in assay [3], the molecule was classed as inactive. The inhibition in assay [13] (at 0.5 µM, stronger effect = higher value) is -16.7% (inactive) and -25.3% (inactive) and -23.4% (inactive); in assay [13] (measured here: combination with BGB IC20, at 0.005 µM), -9.64% and 14% and 16.4%; in assay [13] (measured here: combination with BGB IC40, at 0.005 µM), -23.4% and -1.54% and -20.6%; in assay [13] (setting [21]), -13.7% and 4.76% and 13.1%; in assay [13] (measured here: combination with cisplatin, at 0.5 µM, stronger effect = higher value) it was -46.7% and -35.2% and -28.2%; in assay [13] (measured here: combination with cisplatin, at 5 µM, stronger effect = higher value), -18.6% and -9.9% and -19.4%. The inhibition is 6.4% and -7.61% and -1.61% in assay [14] (BGB combo, at 5 µM); 21.5% (inactive) and -7.1% (inactive) and 2.79% (inactive) in assay [14] (at 0.5 µM); 17.2% and 3.9% and 15.7% in assay [14] (cisplatin combo, at 5 µM); 17.6% and -24.1% and -7.78% in assay [14] (setting [22]); 11.8% and -15.2% and -7.14% in [14] (setting [23]); 55.5% and 46.9% and 55.8% in [14] (single agent, at 5 µM). In addition, the inhibition is -9.9% (inactive) and -33.2% (inactive) and -36.1% (inactive) in assay [15] (at 0.5 µM); 14.7% and -35.7% and -8.62% in [15] (setting [21]); -4.25% and -33.8% and -75.5% in [15] (setting [24]); -15.4% and -37% and -57.5% in [15] (measured here: combination with cisplatin, at 5 µM); -18.6% (inactive) and -13.7% (inactive) and -28.1% (inactive) in [16] (at 0.5 µM); -53.8% and -19.7% and -40.4% in assay [16] (measured here: with BGB IC20, at 0.5 µM). In addition, the inhibition in assay [16] (measured here: with BGB IC20, at 5 µM) was -9.25% and -19% and -8.77%; in assay [16] (measured here: with cisplatin IC20, at 0.5 µM), -18.6% and -5.87% and -28%; in [16] (measured here: with cisplatin IC20, at 5 µM), -12.1% and 4.25% and -34.8%; in assay [16] (single agent, at 5 µM), 18.8% and -4.98% and -9.17%; in assay [17] (at 0.5 µM) it was -2.57% (inactive) and -1.27% (inactive) and 12.1% (inactive); in [17] (measured here: BGB combination, at 0.5 µM), -26.2% and -7.09% and 10.3%. Besides, the inhibition is 19.5% and 16% and 25.5% in assay [17] (measured here: BGB combination, at 5 µM); -2.23% and -7.71% and 3.05% in [17] (measured here: cisplatin combination, at 0.5 µM); 44.5% and 28.1% and 46.1% in assay [17] (measured here: cisplatin combination, at 5 µM); -23.3% (inactive) and -12% (inactive) and -13.4% (inactive) in assay [18] (at 0.5 µM); -28% and -16.1% and -18.3% in assay [18] (cisplatin combination, at 0.5 µM); -59.7% and -17.4% and -65.5% in [18] (cisplatin combination, at 5 µM). Also, the inhibition in [18] (measured here: BGB IC40 combination 0.05 uM, at 0.05 µM) was -9.27% and 73.7% and -6.21%; in assay [18] (single agent, at 5 µM), -10.1% and 19.3% and -6.27%; in [19] (at 0.5 µM), 0.61% (inactive) and -7.44% (inactive) and -22.1% (inactive); in assay [19] (cisplatin combo, at 5 µM), 12.2% and -28% and -29.1%; in assay [19] (measured here: BGB IC40 combination, at 0.05 µM), 0.705% and 3.13% and 5.02%; in [19] (setting [24]), 30% and -22% and -77.2%. For the same molecule, the inhibition in [19] (single agent, at 5 µM) was -40.6% and 41.7% and -25.7%; in assay [20] (at 0.5 µM), -26.3% (inactive) and -12.8% (inactive) and -43.8% (inactive); in assay [20] (setting [22]) it was -10.8% and -54.5% and -18%; in [20] (setting [23]) it was -34% and 8.01% and -56.8%; in [20] (single agent, at 0.05 µM), 2.04% and -10.4% and -14.2%; in assay [20] (single agent, at 5 µM) it was 33.1% and 21.8% and 31.5%.

These data come from PubChem BioAssay.
